# Measured values: PubChem BioAssay (Tox21)
# Several values for one entry are separate records, joined by “and”; a condition that tells them apart may be missing. Identical values can stand only once. Inconclusive results are not listed. A call without a number means that no potency is given here. The source holds several records for some structures; these can differ, active in one and inactive in another. Activity calls are given as the source filed them. Unless noted, the call rests on the fitted dose curve.
# Assays:
# [1] = Nuclear factor erythroid 2-related factor 2/antioxidant responsive element (Nrf2/ARE) small molecule agonists: qHTS cell viability counter screen in human keratinocytes (AID 1919968; active means well fitted curve in the direction sought with a large enough effect in the repeat runs; an effect the other way counts as inactive or inconclusive; further: nearly all actives have a fitted effect of over 55% in size; further: potency means the concentration at half of the fitted maximal effect)
# Method in brief: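 Seed 1,500 KeratinoSens cells per well, then incubate 5 h at 37 C/5% CO2. Add compounds in DMSO and incubate 23 h. Add CellTiter-Fluor, wait 1 h and read fluorescence.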
# [2] = Nuclear factor erythroid 2-related factor 2/antioxidant responsive element (Nrf2/ARE) small molecule agonists: luciferase reporter gene qHTS assay in human keratinocytes (AID 1919969); further: nearly all actives have a fitted effect of over 35% in size; further: potency means the concentration at half of the fitted maximal effect
# [3] = molecular target: Gonadotropin-releasing hormone receptor (Homo sapiens) (UniProt P30968); assay: Human gonadotropin-releasing hormone receptor (GnRHR) small molecule agonists, calcium flux assay in GnRHR-HEK293 cells (AID 1920063); further: nearly all actives have a fitted effect of over 35% in size
# Chain of Gonadotropin-releasing hormone receptor (Homo sapiens) (P30968 whole entry, looked up): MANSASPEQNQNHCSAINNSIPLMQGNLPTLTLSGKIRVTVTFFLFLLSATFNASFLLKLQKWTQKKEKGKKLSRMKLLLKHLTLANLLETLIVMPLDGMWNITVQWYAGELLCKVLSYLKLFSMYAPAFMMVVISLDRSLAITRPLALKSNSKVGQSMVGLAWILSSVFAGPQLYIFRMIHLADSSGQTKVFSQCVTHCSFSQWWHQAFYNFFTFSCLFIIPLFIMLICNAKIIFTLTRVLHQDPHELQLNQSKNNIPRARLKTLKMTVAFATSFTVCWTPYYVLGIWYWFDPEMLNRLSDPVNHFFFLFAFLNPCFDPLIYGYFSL
# Method in brief: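 Cells: HEK293 stably expressing human GnRHR. Steps: overnight (18 h) culture, 1 h calcium dye loading at 37 C, compound addition, kinetic fluorescence read at 480/540 nm. Each compound tested at 15 concentrations in triplicate.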
# [4] = molecular target: KiSS-1 receptor (Homo sapiens) (UniProt Q969F8); assay: Human kisspeptin (KISS1R) small molecule agonists, calcium flux assay in KISS1R-HEK293 cells (AID 1920064; active means well fitted curve in the direction sought with a large enough effect in the repeat runs; an effect the other way counts as inactive or inconclusive)
# Chain of KiSS-1 receptor (Homo sapiens) (Q969F8 whole entry, looked up): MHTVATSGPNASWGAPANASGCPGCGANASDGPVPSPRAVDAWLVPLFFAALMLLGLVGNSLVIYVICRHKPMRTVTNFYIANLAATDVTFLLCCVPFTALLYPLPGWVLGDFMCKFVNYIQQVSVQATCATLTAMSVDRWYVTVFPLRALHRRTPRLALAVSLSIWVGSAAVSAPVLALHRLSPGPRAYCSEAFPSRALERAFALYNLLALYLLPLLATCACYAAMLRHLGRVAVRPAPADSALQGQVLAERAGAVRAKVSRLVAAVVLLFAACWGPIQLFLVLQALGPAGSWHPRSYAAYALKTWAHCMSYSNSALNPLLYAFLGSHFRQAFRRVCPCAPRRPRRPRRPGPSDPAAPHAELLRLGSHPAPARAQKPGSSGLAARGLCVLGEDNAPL
# Method in brief: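 Cells plated and incubated 18 h; dye added, 1 h at 37 C; compounds in DMSO pinned in; signal read at 480/540 nm every second for 3 min. Each compound tested at 15 concentrations in triplicate.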
# [5] = G protein-coupled receptor (GPCR) small molecule agonists, calcium flux assay: HEK293 wild type cell line counter screen (AID 1920065)
# Method in brief: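 Counter-screen of the Tox21 10K library for non-specific calcium release: dye-loaded cells received compounds in DMSO and were monitored by kinetic fluorescence (480/540 nm, 3 min). Fifteen concentrations, run in triplicate.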
# [6] = p53 small molecule agonists, cell-based qHTS assay with human liver microsomes: qHTS cell viability counter screen (AID 1963579); further: nearly all actives have a fitted effect of over 45% in size; further: potency means the concentration at half of the fitted maximal effect
# Method in brief: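 Tox21 library compounds, delivered from DMSO stocks, were tested on p53RE-bla cells together with 0.5 mg/mL human liver microsomes and 0.5 mg/mL NADPH (final) over 16 h at 37 C; CellTiter-Glo luminescence served as the cytotoxicity measure.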
# [7] = p53 small molecule agonists, cell-based qHTS assay with rat liver microsomes: qHTS cell viability counter screen (AID 1963580); further: nearly all actives have a fitted effect of over 45% in size; further: potency means the concentration at half of the fitted maximal effect
# Method in brief: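 Viability is assessed in parallel with the p53 reporter read: HCT-116 p53RE-bla cells receive compounds plus rat microsomes and NADPH (0.5 mg/mL final apiece), incubate 16 h at 37 C, and then CellTiter-Glo luminescence is recorded.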
# [8] = p53 small molecule agonists, cell-based qHTS assay: qHTS cell viability counter screen (AID 1963581); further: nearly all actives have a fitted effect of over 45% in size; further: potency means the concentration at half of the fitted maximal effect
# Method in brief: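 Cells: HCT-116 with p53 response element-driven beta-lactamase. Treatment: 16 h, 37 C, compounds in DMSO. Read: CellTiter-Glo luminescence after 30 min RT.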
# [9] = p53 small molecule agonists, cell-based qHTS assay (AID 1963582; active means well fitted activation curve with a large enough effect in the signal ratio in the repeat runs, not every such curve was filed as active; the % refers to the signal ratio)
# Method in brief: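 Quantitative HTS in p53RE-bla cells: after a 5 h settling period, compounds delivered in DMSO were left on cells for 16 h at 37 C, and reporter induction was measured as fluorescence following 2 h substrate loading.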
# [10] = molecular target: 5-hydroxytryptamine receptor 2A (Homo sapiens) (UniProt P28223); assay: 5-hydroxytryptamine receptor 2A (HTR2A) small molecule antagonists, cell-based qHTS assay (AID 1963586); further: nearly all actives have a fitted effect of over 45% in size; further: potency means the concentration at half of the fitted maximal effect
# Chain of 5-hydroxytryptamine receptor 2A (Homo sapiens) (P28223 whole entry, looked up): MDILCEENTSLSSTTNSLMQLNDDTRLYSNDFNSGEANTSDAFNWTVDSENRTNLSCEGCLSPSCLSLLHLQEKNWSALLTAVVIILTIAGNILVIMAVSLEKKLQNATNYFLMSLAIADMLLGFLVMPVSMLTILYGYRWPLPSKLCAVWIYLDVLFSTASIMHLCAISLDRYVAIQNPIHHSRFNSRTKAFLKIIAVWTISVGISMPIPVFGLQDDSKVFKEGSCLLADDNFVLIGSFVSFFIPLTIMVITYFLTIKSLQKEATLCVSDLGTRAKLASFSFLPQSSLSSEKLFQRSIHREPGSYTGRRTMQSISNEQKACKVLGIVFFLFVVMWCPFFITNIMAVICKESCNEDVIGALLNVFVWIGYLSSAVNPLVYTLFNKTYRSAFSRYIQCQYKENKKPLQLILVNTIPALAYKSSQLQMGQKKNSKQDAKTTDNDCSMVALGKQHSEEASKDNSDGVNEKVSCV
# Method in brief: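 Antagonist-mode intracellular calcium assay: DOI (4 nM) added after 5 min compound pre-incubation at room temperature to dye-loaded HTR2A-CHO cells. Fluorescence followed for 3 min, sampled every second.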
# [11] = molecular target: 5-hydroxytryptamine receptor 2A (Homo sapiens) (UniProt P28223); assay: 5-hydroxytryptamine receptor 2A (HTR2A) small molecule agonists, cell-based qHTS assay (AID 1963587); further: nearly all actives have a fitted effect of over 30% in size; further: potency means the concentration at half of the fitted maximal effect
# Method in brief: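 CHO cells stably expressing human HTR2A, plated 18 h, loaded with calcium dye 1 h at 37 C. Agonist mode: compounds added and intracellular calcium fluorescence recorded kinetically for 2 min at 1 sec intervals.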
# [12] = molecular target: Muscarinic acetylcholine receptor M1 (Homo sapiens) (UniProt P11229); assay: Cholinergic receptor muscarinic 1 (CHRM1) small molecule antagonists, cell-based qHTS assay (AID 1963588); further: nearly all actives have a fitted effect of over 40% in size
# Chain of Muscarinic acetylcholine receptor M1 (Homo sapiens) (P11229 whole entry, looked up): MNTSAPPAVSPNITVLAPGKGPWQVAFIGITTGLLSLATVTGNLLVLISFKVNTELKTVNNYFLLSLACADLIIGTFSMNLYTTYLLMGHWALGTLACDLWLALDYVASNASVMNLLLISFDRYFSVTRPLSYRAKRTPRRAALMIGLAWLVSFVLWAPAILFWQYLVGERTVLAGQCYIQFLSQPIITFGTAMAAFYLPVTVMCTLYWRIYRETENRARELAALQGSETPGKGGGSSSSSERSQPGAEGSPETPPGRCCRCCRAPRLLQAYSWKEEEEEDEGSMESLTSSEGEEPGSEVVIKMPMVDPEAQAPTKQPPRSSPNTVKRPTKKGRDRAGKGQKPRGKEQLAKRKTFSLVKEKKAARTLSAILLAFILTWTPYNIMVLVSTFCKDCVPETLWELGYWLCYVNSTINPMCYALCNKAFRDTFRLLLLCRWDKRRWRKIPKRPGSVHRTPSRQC
# Method in brief: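 CHRM1-CHO calcium-flux assay, antagonist mode. Cells were seeded 18 h, dye-loaded 1 h at 37 C and given compound for 5 min at RT, then acetylcholine was added at 50nM. FDSS fluorescence was read 3 min; 15 concentrations, three runs.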
# [13] = molecular target: Muscarinic acetylcholine receptor M1 (Homo sapiens) (UniProt P11229); assay: Cholinergic receptor muscarinic 1 (CHRM1) small molecule agonists, cell-based qHTS assay (AID 1963589); further: nearly all actives have a fitted effect of over 35% in size; further: potency means the concentration at half of the fitted maximal effect
# Method in brief: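 Agonist-mode qHTS in CHO cells stably carrying human muscarinic M1. Intracellular calcium is tracked by fluorescence every second after compound transfer; each compound runs at 15 concentrations in three independent runs.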
# [14] = cAMP Responsive Elements (CRE) small molecule agonists, cell-based qHTS assay (AID 1963590)
# Method in brief: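 Agonist mode qHTS in CRE-bla HEK 293T cells: compounds dosed from DMSO for 3 h at 37 C/5% CO2, followed by LiveBLAzer B/G FRET substrate for 2 h at room temperature.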
# [15] = cAMP Responsive Elements (CRE) small molecule antagonists, cell-based qHTS assay (AID 1963591; active means well fitted inhibition curve with a large enough effect in the signal ratio in the repeat runs, not every such curve was filed as active; the % refers to the signal ratio)
# Method in brief: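 Antagonist mode: test compounds are co-incubated with the adenylyl cyclase activator NKH477 (0.25 uM final) on CRE-bla HEK293T cells for 3 h at 37 °C, followed by LiveBLAzer substrate loading.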
# [16] = molecular target: Beta-2 adrenergic receptor (Homo sapiens) (UniProt P07550); assay: Adrenergic beta2 receptor (ADRB2) small molecule antagonists, cell-based qHTS assay (AID 1963592); further: nearly all actives have a fitted effect of over 50% in size; further: potency means the concentration at half of the fitted maximal effect
# Chain of Beta-2 adrenergic receptor (Homo sapiens) (P07550 whole entry, looked up): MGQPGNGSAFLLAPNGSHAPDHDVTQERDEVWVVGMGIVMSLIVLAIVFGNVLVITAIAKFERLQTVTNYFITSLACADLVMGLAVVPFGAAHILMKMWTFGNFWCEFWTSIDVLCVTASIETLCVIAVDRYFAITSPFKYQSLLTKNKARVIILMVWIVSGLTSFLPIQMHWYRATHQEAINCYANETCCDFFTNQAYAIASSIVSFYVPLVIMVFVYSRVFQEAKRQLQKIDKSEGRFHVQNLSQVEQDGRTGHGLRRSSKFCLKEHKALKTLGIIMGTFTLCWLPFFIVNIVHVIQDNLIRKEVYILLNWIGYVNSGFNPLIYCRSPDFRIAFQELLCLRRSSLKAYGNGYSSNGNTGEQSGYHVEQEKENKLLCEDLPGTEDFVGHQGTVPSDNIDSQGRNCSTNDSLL
# Method in brief: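 Cells (CHO, stable ADRB2 overexpression) incubated 18-20hr at 37C; compounds added from DMSO; agonist mix (1nM isoproterenol, 100uM IBMX, 25uM Ro-20-1724) added; 0.5hr RT; d2-cAMP and anti-cAMP-cryptate added; 1hr RT; 665/615 nm read.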
# [17] = molecular target: D(2) dopamine receptor (Homo sapiens) (UniProt P14416); assay: Dopamine D2 receptor (DRD2) small molecule agonists, cell-based qHTS assay (AID 1963594); further: nearly all actives have a fitted effect of over 35% in size
# Chain of D(2) dopamine receptor (Homo sapiens) (P14416 whole entry, looked up): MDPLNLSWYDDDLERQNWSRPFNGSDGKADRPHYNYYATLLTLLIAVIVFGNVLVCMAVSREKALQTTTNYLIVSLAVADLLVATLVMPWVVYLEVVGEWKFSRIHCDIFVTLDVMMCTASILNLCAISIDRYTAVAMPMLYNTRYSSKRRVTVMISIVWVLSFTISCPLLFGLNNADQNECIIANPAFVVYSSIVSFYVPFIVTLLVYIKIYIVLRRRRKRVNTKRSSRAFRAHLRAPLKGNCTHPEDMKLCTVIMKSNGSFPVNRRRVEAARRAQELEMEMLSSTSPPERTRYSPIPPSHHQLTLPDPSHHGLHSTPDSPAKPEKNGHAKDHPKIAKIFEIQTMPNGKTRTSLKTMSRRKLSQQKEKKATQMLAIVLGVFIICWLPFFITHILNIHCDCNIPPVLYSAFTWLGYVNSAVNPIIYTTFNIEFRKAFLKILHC
# Method in brief: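 HEK293 cells stably expressing human DRD2, pre-treated with PDE inhibitor Ro20-1724 (0.1 mM final) and compound 10 min at room temperature, then stimulated with NKH477 (200nM […]) for 30 min. cAMP read by HTRF (665/620 nm).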
# [18] = molecular target: D(2) dopamine receptor (Homo sapiens) (UniProt P14416); assay: Dopamine D2 receptor (DRD2) small molecule antagonists, cell-based qHTS assay (AID 1963595; active means well fitted inhibition curve with a large enough effect in the signal ratio in the repeat runs, with a control signal flat; the % refers to the signal ratio; further: potency means the concentration at half of the fitted maximal effect)
# Method in brief: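 Antagonism was scored as restored cAMP in HEK293-DRD2 cells. These cells were stimulated with 200 nM NKH477 and 12 nM quinpirole for 30 min at room temperature, in the presence of 0.1 mM Ro20-1724.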
# [19] = molecular target: Beta-2 adrenergic receptor (Homo sapiens) (UniProt P07550); assay: Adrenergic beta2 receptor (ADRB2) small molecule agonists, cell-based qHTS assay (AID 1963593);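 further: CHO cells stably overexpressing human ADRB2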
# Method in brief: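 CHO cells stably over-expressing ADRB2 were plated overnight at 37C, then dosed with compounds plus a stimulation mix containing 100uM IBMX and 25uM Ro-20-1724 for 0.5hr at room temperature. cAMP was measured by HTRF competition, 1hr.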
# [20] = p53 small molecule agonists, cell-based qHTS assay with human liver microsomes (AID 1963577);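 further: p53 response element beta-lactamase reporter cells with liver microsomes plus NADPH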
# Method in brief: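 Metabolically competent format: test substances, human liver microsomes and NADPH (both 0.5 mg/mL final) incubated with p53RE-bla cells 16 h at 37 C. Beta-lactamase reporter signal then quantified by fluorescence.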
SMILES,Potency [1],Potency [2],Potency [3],Potency [4],Potency [5],Potency [6],Potency [7],Potency [8],Potency [9],Potency [10],Potency [11],Potency [12],Potency [13],Potency [14],Potency [15],Potency [16],Potency [17],Potency [18],Potency [19],Potency [20]
COP(=S)(OC)Oc1ccc(Sc2ccc(OP(=S)(OC)OC)cc2)cc1,inactive,inactive,inactive,inactive,inactive,inactive,inactive,inactive,inactive,inactive,inactive,inactive,inactive,inactive,inactive,inactive,inactive,inactive,–,–
CC(=O)C(C)(C)C,inactive,inactive,inactive,inactive,inactive,inactive,inactive,inactive,–,inactive,inactive,inactive,inactive,–,inactive,inactive,inactive,inactive,inactive,–
CCC[CH2][Sn]([Cl])([Cl])[CH2]CCC,1.23 µM (active) and 2.17 µM (active),492 nM (active) and 969 nM (active),inactive,inactive,inactive,–,18.5 µM (active) and 45.8 µM (active),3.28 µM (active) and 4.08 µM (active),–,inactive,–,inactive,–,–,–,–,inactive,inactive,inactive,inactive
COc1ccc2c3c1O[C@H]1[C@H](O)CC[C@H]4[C@@H](C2)N(C)CC[C@@]341,inactive,inactive,inactive,inactive,inactive,inactive,inactive,inactive,inactive,inactive,inactive,–,inactive,inactive,–,–,inactive,inactive,inactive,–
NC(=O)CF,inactive,inactive,inactive,inactive,inactive,–,inactive,inactive,inactive,inactive,inactive,inactive,inactive,–,inactive,inactive,inactive,inactive,–,–
O=C(NCc1cccnc1)Nc1ccc([N+](=O)[O-])cc1,inactive,inactive,inactive,inactive,inactive,inactive,inactive,inactive,inactive,3.75 µM (active),inactive,inactive,inactive,–,inactive,inactive,inactive,inactive,–,–
Oc1ccc(Cl)c(Cl)c1,inactive,inactive,inactive,inactive,inactive,inactive,–,inactive,–,inactive,inactive,–,inactive,inactive,inactive,inactive,inactive,inactive,–,–
Cc1cccc(N)c1N,inactive,2.35 µM (active) and 48.6 µM (active),inactive,inactive,inactive,inactive,inactive,inactive,inactive,inactive,–,inactive,inactive,inactive,inactive,inactive,inactive,inactive,inactive,–
CNC(=O)O/N=C(\SC)C(=O)N(C)C,inactive,inactive,inactive,inactive,inactive,inactive,inactive,inactive,inactive,inactive,inactive,inactive,inactive,inactive,–,inactive,inactive,inactive,inactive,–
Oc1cc(Cl)ccc1Oc1ccc(Cl)cc1Cl,22.2 µM (active) and 29.8 µM (active),inactive,inactive,inactive,inactive,16.6 µM (active) and inactive,37.2 µM (active) and inactive,26.3 µM (active),inactive,inactive,35.5 µM (active),inactive,inactive,–,–,52.6 µM (active),inactive,55.8 µM (active),–,–
CCCCC(CC)COC(=O)c1c(Br)c(Br)c(Br)c(Br)c1C(=O)OCC(CC)CCCC (stereo unspecified),inactive,inactive,inactive,inactive,inactive,inactive,inactive,inactive,inactive,inactive,inactive,inactive,–,–,inactive,inactive,–,inactive,inactive,–
COP(=S)(OC)SCN1C(=O)c2ccccc2C1=O,inactive,61.6 µM (active) and 68.6 µM (active) and inactive,inactive,inactive,inactive,inactive,inactive,inactive,inactive,inactive,inactive,inactive,inactive,inactive,inactive,inactive,inactive,inactive,inactive,–
CCC[N+]1(C)CCCC1,inactive,inactive,inactive,inactive,inactive,inactive,inactive,inactive,–,inactive,inactive,inactive,inactive and 24.3 µM (active) and 21.9 µM (active),inactive,inactive,inactive,inactive,inactive,inactive,–
CC(C)(C)c1ccccc1O,inactive,inactive,inactive,inactive,inactive,inactive,inactive,inactive,–,inactive,inactive,inactive,inactive,inactive,inactive,inactive,inactive,–,inactive,–
CNC(=O)Oc1cccc2c1OC(C)(C)C2,inactive,inactive,inactive,inactive,inactive,inactive,inactive,inactive,inactive,inactive,–,inactive,inactive,inactive,inactive,–,inactive,inactive,inactive,–
